PubChem BioAssay (NCI)
The panel holds about 83,000 compounds, 20% with a hit somewhere; the sample as a whole holds those more often.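 How to read the values: 0–100, growth inhibition (40 = 60% inhibited); 0, no net growth; -100 to 0, cell death (-40 = 40% of starting cells died; -100 = all dead).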 Activity calls are given as the source filed them. Rule for the calls: active = growth percent below 10; inactive = the rest.

Experiments:
Assay in all cases: NCI-60 one-dose screen, 48 h (100 = growth as untreated, 0 = no growth, -100 = all killed)
Settings in all cases: 10 µM unless noted
[1] = test system: HCT-15 colon
[2] = test system: HT29 colon
[3] = test system: SNB-75 CNS
[4] = test system: U251 CNS
[5] = test system: PC-3 prostate
[6] = test system: UACC-62 melanoma
[7] = test system: LOX IMVI melanoma
[8] = test system: SK-MEL-28 melanoma
[9] = test system: SN12C renal
[10] = test system: UO-31 renal
[11] = test system: ACHN renal
[12] = test system: CAKI-1 renal
[13] = test system: A498 renal
[14] = test system: CCRF-CEM leukemia
[15] = test system: MOLT-4 leukemia
[16] = test system: SNB-19 CNS
[17] = test system: SK-MEL-2 melanoma
[18] = test system: EKVX NSCLC
[19] = test system: TK-10 renal
[20] = test system: SK-MEL-5 melanoma

Measured: growth

O=c1[nH]c(-c2ccncc2)nc2sc3c(c12)CCCCCC3
inactive: [1] 76.1% | [2] 99% | [3] 33.8% | [4] 71.7% | [5] 90.1% | [6] 88% | [7] 83.2% | [8] 101% | [9] 77.9% | [10] 70.5% | [11] 49.9% | [12] 67.8% | [13] 70.1% | [14] 98.1% | [15] 92.1%

CCOC(=O)C1=C(C)N2C(=NC3=C(CCCC/C3=C\c3cc(OC)c(OC)c(OC)c3)C2c2cc(OC)c(OC)c(OC)c2)S1 (stereo not drawn)
inactive: [1] 44.8% | [2] 66.8% | [3] 89.4% | [4] 67.7% | [5] 49.8% | [6] 39.9% | [7] 74.1% | [8] 82.9% | [9] 75.2% | [10] 54.3% | [11] 69.6% | [12] 65.6% | [13] 52% | [14] 70.9% | [15] 45.3%

O=C(CCc1nnc2sc(/C=C\c3ccccc3)nn12)c1nc2ccccc2[nH]1
inactive: [1] 99.6% | [2] 36.8% | [16] 110% | [4] 89.1% | [5] 77.1% | [6] 103% | [7] 75.3% | [8] 93.3% | [17] 98.1% | [18] 88.6% | [9] 91.9% | [10] 70.4% | [19] 113% | [11] 99.5% | [12] 93.4% | [13] 65.2% | [15] 62.8%

Cc1cccc2c(=O)c3c(sc12)c(NCCCN)nc1ccccc13
inactive: [16] 51.3% | [5] 34.8% | [20] 47.3% | [6] 14.2% | [17] 89.2% | [18] 40.6% | [9] 22.1% | [10] 19.6% | [19] 29%
active: [1] -69.2% | [2] -52.8% | [4] 1.33% | [7] -93.7% | [8] 8.94% | [11] -82.9% | [12] 4.76% | [14] 2.89% | [15] -18.3%

COc1cc(C2=NN(c3ccc(S(N)(=O)=O)cc3)C(c3ccc(Cl)cc3)C2)cc(OC)c1OC (stereo not drawn)
inactive: [1] 43.1% | [2] 32.1% | [16] 56.5% | [4] 23.9% | [20] 27.5% | [7] 42.5% | [8] 44.3% | [17] 66.9% | [9] 51% | [10] 23.2% | [19] 45.9% | [11] 46.5% | [12] 53.3% | [13] 35.4% | [14] 20.7% | [15] 16.6%

O=C(Nc1ccc(Cl)c(Cl)c1)NC(CO)(CO)CO
inactive: [1] 94.9% | [2] 100% | [16] 101% | [5] 86.3% | [20] 99.3% | [6] 113% | [7] 95.2% | [8] 107% | [17] 100% | [9] 102% | [19] 113% | [11] 97.7% | [12] 91% | [13] 83.8% | [14] 93.3% | [15] 98.3%

O=c1[nH]c(=S)c2c(n1CCCO)CCC2
inactive: [1] 101% | [2] 104% | [16] 102% | [4] 101% | [5] 103% | [20] 101% | [6] 97.2% | [7] 96.5% | [8] 111% | [17] 99.8% | [18] 91.2% | [9] 99.7% | [10] 89.9% | [19] 102% | [11] 103% | [12] 93.2% | [14] 103% | [15] 104%

COc1ccc(/C=N/NC(=O)c2cnn3c2NC(c2ccccc2)C3)cc1OC1CCCC1 (stereo not drawn)
inactive: [1] 70% | [2] 90.6% | [16] 87.7% | [4] 83% | [5] 79.1% | [20] 78.8% | [6] 83% | [7] 85.2% | [8] 108% | [17] 107% | [9] 90.7% | [10] 80.1% | [19] 109% | [11] 95.3% | [12] 77.8% | [14] 90.7% | [15] 69.1%

O=C1C(Br)=C(c2ccccc2)C(=O)C(Br)=C1c1ccccc1
inactive: [1] 85.7% | [2] 110% | [5] 91.5% | [20] 98.5% | [6] 83.1% | [7] 97.5% | [8] 107% | [17] 99.6% | [9] 95.2% | [10] 77.9% | [19] 102% | [11] 92.2% | [12] 94% | [13] 67.3% | [14] 31.9% | [15] 52.7%

O=C(N/N=C/c1ccc(F)cc1)c1[nH]c2ccc(I)cc2c1-c1ccccc1
active: [20] -30% | [18] 5.92% | [12] 5.08%
inactive: [1] 18.7% | [2] 12.5% | [16] 12% | [4] 20.4% | [5] 20.6% | [6] 35.2% | [7] 25.8% | [8] 67.9% | [17] 71.9% | [9] 32.6% | [10] 46% | [19] 65.2% | [11] 36% | [13] 39.1% | [14] 39.2% | [15] 72.5%

O=C1/C(=C/c2ccc(Oc3ccccc3)cc2)N=C(c2ccccc2)N1CCc1cccs1
inactive: [1] 92.4% | [2] 35% | [16] 89% | [4] 93.9% | [5] 62.1% | [20] 95.2% | [6] 72% | [7] 62.1% | [8] 94% | [17] 75.5% | [18] 95.7% | [9] 91.3% | [10] 67.6% | [19] 80.6% | [11] 96.1% | [12] 67.9% | [13] 59.7% | [14] 79.1% | [15] 62.8%

COc1ccc(-c2c3c(N)c4c(nc3nc3c2c(C)nn3-c2ccccc2)CCCC4)cc1
inactive: [1] 68.2% | [2] 21.1% | [16] 103% | [5] 64.9% | [20] 90.9% | [6] 92.9% | [7] 92.6% | [8] 96.9% | [17] 101% | [9] 93.4% | [10] 68.9% | [19] 86.8% | [11] 77.4% | [12] 83.9% | [13] 78.7% | [14] 23.2% | [15] 23.6%

COc1cccc(-c2ccc3c(c2)C2CCN(Cc4ccccc4)C3C2)c1 (stereo not drawn)
inactive: [1] 57.8% | [2] 36.5% | [3] 77% | [5] 66.5% | [6] 83.6% | [7] 85.5% | [8] 85.7% | [17] 61.5% | [9] 90.4% | [10] 51.6% | [19] 92.4% | [11] 93.2% | [12] 78.4% | [13] 65% | [15] 68.8%

Cc1nc2cc(Nc3nc(N4CCCCC4)nc(N4CCOCC4)n3)ccc2n1Cc1ccccc1
inactive: [1] 21.3% | [16] 65.3% | [5] 47.1% | [6] 32.1% | [8] 46.6% | [17] 19% | [9] 52.2% | [12] 63.3% | [13] 38.8% | [14] 62.2% | [15] 36.4%
active: [2] -8.67% | [7] 1.44% | [10] 1.61% | [19] -32.9% | [11] -41.4%

CN1CCN(C(=O)OCCOCCOC(=O)N2CCN(C)CC2)CC1
inactive: [1] 96.3% | [2] 101% | [16] 104% | [4] 103% | [5] 90.1% | [20] 104% | [6] 102% | [7] 90.9% | [8] 105% | [18] 100% | [9] 99.9% | [10] 95.8% | [19] 94.5% | [11] 97% | [12] 131% | [13] 93% | [15] 52.7%
active: [14] 8.24%

CCOC(=O)c1cn2c3c(cc(F)cc3c1=O)C(CC)c1ccccc1C2 (stereo not drawn)
inactive: [1] 57.8% | [3] 92.3% | [16] 103% | [4] 83.8% | [5] 81.6% | [20] 63.7% | [6] 105% | [7] 84.9% | [8] 98.9% | [17] 96.8% | [18] 99.7% | [9] 96.3% | [19] 111% | [11] 105% | [12] 102% | [13] 89.5% | [14] 74.9% | [15] 65.6%
active: [10] -57.3%

FCOC(C(F)(F)F)C(F)(F)F
inactive: [1] 103% | [2] 107% | [16] 108% | [4] 94.1% | [5] 106% | [6] 104% | [7] 101% | [8] 126% | [18] 107% | [9] 113% | [10] 87% | [19] 91.1% | [11] 104% | [12] 98.5% | [13] 95.3% | [14] 101% | [15] 97.3%
